# Source: PubChem BioAssay (National Center for Advancing Translational Sciences (NCATS))
# This is a sample that favours compounds with a hit; in the whole collection about 21% have one here.
# VP16 counter: Gal4-VP16 reporter inhibition counter-screen; 3.5% of 310,000 active; Drosophila S2 Gal4-VP16 UAS-luciferase, luminescence, 20 h; Potency, µM (top dose mostly 53.6 µM), actives largely listed as inhibitors; AID 2546;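 further: Gal4-VP16 expression switched on by copper sulfate through the metallothionein promoter; nearly all actives have a fitted effect of over 50% in size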
# DT40 TDP1 no CPT: qHTS for Inhibitors of human tyrosyl-DNA phosphodiesterase 1 (TDP1): qHTS in cells in absence of CPT. DT40 Tdp1-/- hTDP1 cells, no CPT, ATP luminescence, 48 h. Potency, µM (doses to about 46.2 µM), usual class: inhibitors. 15% of 420,000 active; further: nearly all actives have a fitted effect of over 55% in size
#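 Seeded 400 DT40-hTDP1 cells/well (vehicle DMSO, no 20 nM CPT); pinned compounds; ≥48 hr at 37 °C; CellTiter-Glo luminescence as viability measure.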
# IL-1B inflam inh: inhibitors of inflammasome signaling (IL-1 beta secretion); THP-1 LPS/ATP IL-1B secretion, AlphaLISA, 16 h; active compounds read low; activity change, % at 57.5 µM; 4.7% of 360,000 active; AID 743279; in the data active means activity change below about -50%; inconclusive means mostly about -30% to -49%
#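 Secreted IL-1B measured by AlphaLISA bead assay after 16 h compound exposure of THP-1 cells; compounds (final up to 57.5 uM) added 1 h before LPS (250 ng/mL) and ATP (1.25 mM) stimulation; lower signal means less secretion.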
# RORgamma inh: ROR gamma (mouse) transcription inhibition. P51450. 5.4% of 310,000 active. Potency, µM (doses to about 53.6 µM), most hits filed as inhibitors. Drosophila S2 Gal4-RORgamma UAS-luciferase reporter, 20 h; further: nearly all actives have a fitted effect of over 60% in size
# Target sequence (P51450 whole entry, looked up, the tested form may be a part): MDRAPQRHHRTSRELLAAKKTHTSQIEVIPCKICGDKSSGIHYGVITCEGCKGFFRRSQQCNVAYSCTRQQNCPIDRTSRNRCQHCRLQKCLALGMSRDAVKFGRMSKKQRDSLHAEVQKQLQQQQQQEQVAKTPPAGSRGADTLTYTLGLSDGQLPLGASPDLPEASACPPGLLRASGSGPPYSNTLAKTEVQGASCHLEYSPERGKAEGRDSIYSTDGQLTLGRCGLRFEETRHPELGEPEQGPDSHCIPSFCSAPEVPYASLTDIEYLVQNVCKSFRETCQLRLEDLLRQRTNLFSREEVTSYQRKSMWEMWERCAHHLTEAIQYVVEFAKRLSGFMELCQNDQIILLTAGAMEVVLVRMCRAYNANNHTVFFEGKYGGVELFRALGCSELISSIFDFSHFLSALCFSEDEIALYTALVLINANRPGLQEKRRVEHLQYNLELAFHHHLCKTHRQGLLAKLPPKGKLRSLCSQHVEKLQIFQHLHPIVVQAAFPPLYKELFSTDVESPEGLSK
#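 Drosophila S2 cells stably expressing Gal4-DBD/mouse RORγ fusion under metallothionein promoter plus UAS-luciferase; compound 1 h, then 700 uM CuSO4 induction for 20 h at ambient temperature; inhibition read as reduced luminescence.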
# ELG1 repair inh: blocks ELG1-dependent DNA repair in HEK293T cells; HEK293T ELG1-luciferase reporter, luminescence, 16 h; DNA damage induced by 5-fluorouridine; Potency, µM (highest dose often 46.1 µM), hits mostly inhibitors; 2.3% of 330,000 active; AID 504467; further: nearly all actives have a fitted effect of over 55% in size
#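 In this reporter screen, reduction of luminescence relative to DMSO vehicle indicated activity. Compounds and 5-fluorouridine were added together to 2,000 cells per well, incubated for 16 hr at 37 °C, then developed with ONE-Glo.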
# DT40 TDP1 CPT: growth inhibition of DT40 Tdp1-/-;hTDP1 cells with camptothecin (screen for TDP1 inhibitors); chicken DT40 Tdp1-/-;hTDP1 cells + 20 nM CPT, ATP luminescence, 48 h; Potency, µM (doses to about 46.2 µM), hits mostly inhibitors; 12% of 420,000 active; AID 686979; further: nearly all actives have a fitted effect of over 55% in size
#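 Cell growth measured by CellTiter-Glo luminescence after a minimum 48 h, 37 C compound exposure with 20 nM CPT in Tdp1-knockout DT40 cells stably expressing hTDP1, seeded 400/well; qHTS titration format.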
# Numbers stand for hits; . = inactive; ? = inconclusive; / = no result given; [ ] = remark or other dose. Unless noted, the call rests on the fitted dose curve; in most records, active means well fitted curve in the direction sought with a large enough effect; inconclusive means small, poorly fitted or top-dose-only effect, or another doubt; inactive means no such curve, though single readings can be large; an effect the other way counts as inactive or inconclusive.
SMILES,VP16 counter,DT40 TDP1 no CPT,IL-1B inflam inh,RORgamma inh,ELG1 repair inh,DT40 TDP1 CPT
CC(C)=CCc1c2c(c(O)c3c(=O)c(O)c(-c4ccccc4)oc13)C=CC(C)(C)O2,.,.,/,.,/,.
CC(O)(c1cccc(F)c1)c1nc(-c2cncnc2)cs1 (stereo unspecified),/,.,.,/,/,?
Cc1ccc(N2CC(NC(=O)c3ccco3)CC2=O)cc1C (stereo unspecified),/,.,/,/,/,.
C=CCNc1nc(NCCCN2CCCC2=O)c2sc(-c3ccccc3)cc2n1,/,21µM,/,/,/,18µM
Clc1ccc2nc(-c3cccs3)c(Nc3ccc4c(c3)OCCO4)n2c1,/,.,/,/,/,?
Cc1ccccc1CN1C(=O)c2ccccc2Sc2ccc(C(=O)NCCN3CCOCC3)cc21,.,23µM,.,.,.,?
CCC1Sc2ccc(S(=O)(=O)N3CCN(c4ccccc4)CC3)cc2NC1=O (stereo unspecified),.,?,.,?,.,15µM
CCc1noc(C)c1C(=O)Nc1nc2ccc(S(C)(=O)=O)cc2s1,/,?,.,/,?,?
C[C@H](NC(=O)[C@@H]1CCCN1C(=O)[C@@H]1CCCN1)c1ccccc1,/,.,.,/,/,.
CC(=O)c1cccc(Nc2ccc(-c3ccccc3F)nn2)c1,.,.,.,?,?,.
COc1ccc(-c2cc(C(F)(F)F)nc(SCCC(=O)Nc3cc(C)on3)n2)cc1,.,.,.,.,/,.
Cc1ccc(Cl)c(N/C=C/C(=O)c2ccccc2)c1,?,.,.,.,?,.
CC(C)C[C@@H](CN1CCCC1CN1C(=S)NC[C@@H]1Cc1ccccc1)N1C[C@H](Cc2ccc(O)cc2)N(CCc2ccccc2)C1=S (stereo partly specified),/,?,.,/,/,18µM
CN(C)CCNc1nc2sc3c(c2c(=O)n1CCc1ccccc1)CCCCC3,.,10µM,-75,.,.,21µM
CS(=O)(=O)c1ccc2nc(NC(=O)c3ccccc3)sc2c1,?,?,.,11µM,?,.
CC(=O)/C(=N\Nc1ccccc1)Oc1ccc(Br)cc1,/,?,/,/,/,.
CCCCCCC/C=C/C1=CC2(C)CC1(C)C(CCCCCCC)CC2=O (stereo unspecified),.[10 µM],/,/,.[10 µM],/,/
Fc1ccc(/C=N/NC2=Nc3cccc4cccc2c34)cc1,?,?,.,1.1µM,?,.
O=C(c1cc2nc(-c3ccccc3)cc(-c3ccccc3)n2n1)N1CCN(C(=O)c2ccco2)CC1,.[0.365 µM],14.6µM,?,.,?,23.1µM
Cc1ccc(N2CC(NC(=O)c3cccs3)CC2=O)cc1 (stereo unspecified),/,.,/,/,/,.
OC(COc1ccc2cc(Br)ccc2c1)CN1CCCC1 (stereo unspecified),?,23.1µM,.,.,?,?
[O-]/[N+](=C\c1ccccc1)[C@@H]1CCCC[C@@H]1/[N+]([O-])=C/c1ccccc1,.,.,.,?,.,.
O=C(NCc1ccc(F)cc1)C1CCN(S(=O)(=O)c2ccc(Cl)cc2)CC1,.,?,.,.,.,.
Cc1cc(NC(=O)c2cc(Cl)ccc2Cl)no1,.,.,.,.[10 µM],.,?
CNCc1cc(C)n(-c2cc(S(=O)(=O)N3CCOCC3)ccc2N2CCCC2)c1C,/,?,.,/,/,?
SMILES,VP16 counter,DT40 TDP1 no CPT,IL-1B inflam inh,RORgamma inh,ELG1 repair inh,DT40 TDP1 CPT
CCOc1ccc(NC(=O)CCNS(=O)(=O)c2ccc3c(c2)CC(C)N3C(C)=O)cc1 (stereo unspecified),.,23µM,.,.,.,15µM
COc1ccccc1CNC(=O)CN1C(=O)N(C)C2(CCCCC2)C1=O,/,.,.,/,.,.
COc1ccc(OC)c(-c2cc(C(=O)N3CCN(c4ncccn4)CC3)c3ccccc3n2)c1,.,18µM,.,?,13µM,16µM
COc1cc(OC)c(NC(=O)Nc2sc3nc4n(c(=O)c3c2C)CCC(C)CC4)cc1Cl (stereo unspecified),/,5.8µM,/,/,/,5.2µM
COCC(=O)N/N=C\c1ccccc1OC/C=C/c1ccccc1,.,25.9µM,.,.,.,?
COc1ccc(-c2csc(Nc3ccc(S(=O)(=O)Nc4cc(OC)nc(OC)n4)cc3)n2)cc1,?,.,-75,?,.,.
Cc1ccccc1C(=O)O/N=C(\N)c1ccccc1,10µM,.,.,7.1µM,?,.
CCNc1ncc2nc(C)c(=O)n(CCC#N)c2n1,.,.,/,.,/,.
CC(C)C(=O)NC(=S)Nc1ccccc1C(F)(F)F,?,.,.,5µM,.,.
CCC1CCC(C(=O)NNC(=O)c2cc(-c3ccco3)[nH]n2)CC1 (stereo unspecified),.,?,.,.,.,?
C=C1N(C)c2cc([N+](=O)[O-])c(N)cc2C1(C)C,.,.,-53.2,.,.,.
CC(C)(C)OC(=O)NCCCCCc1cn(CC(=O)NCCCCCCCCCCC(=O)N2CCN(C(=O)OC(C)(C)C)CC2)nn1,/,6.5µM,.,/,.,5.8µM
O=C(Nc1ccc(NC(=O)c2sc3ccccc3c2Cl)cc1Cl)c1ccco1,?,?,.,10µM,?,?
O=C(OC(c1ccccc1)c1nccc2ccccc12)c1cc([N+](=O)[O-])cc([N+](=O)[O-])c1 (stereo unspecified),.,21µM,.,.,.,15µM
COc1ccc(CCSc2nnc(C3CCCCC3)n2N)cc1,.,12µM,.,.,.,?
O=[N+]([O-])c1ccc(S(=O)(=O)c2cccc(C(F)(F)F)c2)nc1,/,0.65µM,-102,/,/,2.6µM
Cn1nnnc1SCC(=O)N1c2ccccc2Sc2ccc(Cl)cc21,.,21µM,.,.,.,?
CCn1cc(C(=O)NCC(C)C)c(=O)c2cc(F)c(N3CCN(C)CC3)cc21,.,.,.,.,.,.
O=C(Nc1ccc2c(c1)OCCO2)C(c1ccnc2ccccc12)n1c(=O)c(-c2ccco2)nc2ccccc21 (stereo unspecified),/,15µM,.,/,/,7.3µM
Cc1ccc(C)c(N2CCN(C(=O)c3cc(S(=O)(=O)N4CCC(C)CC4)cn3C)CC2)c1,/,?,/,/,/,16µM
